# What was measured:
# Settings in all cases: concentration: 1 μM, replicates: in singlicate; n = 1
# MRCKB = test system: T1, MRCKB
# T1 construct: gene CDC42BPB
# MST1R = test system: MST1R
# MST1 = test system: T2, MST1
# T2 construct: gene STK4
# MST2 = test system: T3, MST2
# T3 construct: gene STK3
# MST3 = test system: T4, MST3
# T4 construct: gene STK24
# MST4 = test system: MST4
# MTOR = test system: MTOR
# MUSK = test system: MUSK
# MYLK2 = test system: MYLK2
# MYLK4 = test system: MYLK4
# MYLK = test system: MYLK
# MYO3A = test system: MYO3A
# MYO3B = test system: MYO3B
# NDR1 = test system: T5, NDR1
# T5 construct: gene STK38
# NDR2 = test system: NDR2
# NEK10 = test system: NEK10
# NEK11 = test system: NEK11
# NEK1 = test system: NEK1
# NEK2 = test system: NEK2
# NEK3 = test system: NEK3
# 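Note: KINOMEscan kinase panel screen.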
SMILES,%Inh (MRCKB),%Inh (MST1R),%Inh (MST1),%Inh (MST2),%Inh (MST3),%Inh (MST4),%Inh (MTOR),%Inh (MUSK),%Inh (MYLK2),%Inh (MYLK4),%Inh (MYLK),%Inh (MYO3A),%Inh (MYO3B),%Inh (NDR1),%Inh (NDR2),%Inh (NEK10),%Inh (NEK11),%Inh (NEK1),%Inh (NEK2),%Inh (NEK3)
Cc1cccc(-c2nc(Nc3ccc4c(cnn4C)c3)c3ccccc3n2)n1 [GW876731],34%,0%,0%,0%,0%,9%,0%,2%,0%,33%,0%,0%,0%,17%,68%,0%,46%,0%,14%,0%
COc1cc(OC)cc(-c2cc3cnc(N)nc3nc2NC(=O)NC(C)(C)C)c1,0%,0%,0%,1%,0%,0%,58%,0%,13%,11%,7%,0%,0%,0%,0%,0%,0%,0%,3%,33%
Cc1ccc(Oc2ccc(Nc3ncnc4cc[nH]c34)cc2C)cn1,0%,35%,0%,15%,3%,0%,0%,0%,18%,19%,38%,9%,28%,8%,0%,0%,0%,0%,2%,20%
CCS(=O)(=O)c1ccc(OC)c(Nc2ncc(-c3ccc(F)cc3)o2)c1.Cl [GW591947],0%,33%,0%,2%,0%,0%,5%,2%,2%,0%,0%,6%,0%,10%,0%,9%,0%,0%,0%,0%
COc1cc2ncn(-c3cc(OCc4ccncc4Br)c(C(N)=O)s3)c2cc1OC [GW854278],0%,74%,0%,23%,34%,24%,9%,4%,0%,70%,72%,0%,9%,0%,17%,0%,0%,0%,33%,29%
Nc1ncnc2c1ncn2-c1cccc2ccccc12 [SKF-97184],0%,6%,7%,0%,0%,0%,28%,0%,0%,4%,0%,0%,27%,29%,4%,0%,27%,11%,0%,31%
C[C@@H]1CC[C@H](C(=O)NC2CCCCC2)CN1c1cc(-c2ccc3c(N)n[nH]c3c2)nc(N)n1 [GSK2291363],15%,50%,12%,0%,14%,0%,18%,21%,11%,23%,52%,36%,0%,14%,7%,29%,0%,10%,0%,12%
Nc1ncnc2c1ncn2-c1cccc(F)c1 [SKF-97560],0%,0%,0%,50%,0%,37%,14%,0%,0%,11%,38%,0%,0%,15%,17%,53%,38%,0%,0%,25%
Cl.NS(=O)(=O)c1cccc(Nc2cc(-c3ccc(F)cc3)n[nH]2)c1 [GW824645],0%,0%,29%,14%,0%,9%,39%,0%,9%,12%,0%,0%,0%,47%,5%,8%,0%,0%,0%,14%
O=C(Nc1ccc2c(c1)OCO2)NC1CCN(c2ccnc(NCc3ccc(F)cc3)n2)CC1 [GSK1379859],0%,17%,5%,47%,0%,0%,8%,0%,0%,0%,20%,0%,0%,0%,0%,3%,8%,0%,3%,0%
